Test results published in the supplement of paper PMC10849652.
Targets with a hit are over-represented here; the source holds about 7,900 in all. About 0.6% of all pairs of compound and target were hits. Values without a mark were called inactive.

Experiments:
Assay in all cases: log2 fold change, soluble protein after heating vs DMSO (PISA); higher = thermal stabilisation; K562 cells, 10 uM, 30 min; active = over 0.2 and 3.5 SD of the protein, either way, in both replicates (recomputed)
[1] = compound: NC(=O)Nc1cc(-c2cccc(F)c2)sc1C(=O)N[C@H]1CCCNC1
How it was run: (§1)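 K562 cells (2×10^6 cells/mL) were treated with 10 μM compound for 30 min, and aliquots were heated for 3 min over 48°C-58°C. Pooled aliquots were extracted in PBS with 0.5% NP-40 at 4°C, and the supernatant after 21,000xg for 90 min was measured by TMTpro 16plex LC-MS/MS with channel sums equalised. Reported thermal stability, relative to control samples and from duplicates, is a log2 fold change.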

[2] = compound: NC(=O)c1cnc(N[C@@H]2CCCC[C@@H]2N)nc1Nc1cccc(-n2nccn2)c1
How it was run: as §1

[3] = compound: NC1(c2ccc(-c3nc4ccn5c(=O)[nH]nc5c4cc3-c3ccccc3)cc2)CCC1
How it was run: as §1

[4] = compound: NCC(=O)Nc1ccc(-n2nc(C(F)(F)F)cc2-c2ccc3c(ccc4ccccc43)c2)cc1
How it was run: as §1

entinostat = compound: Nc1ccccc1NC(=O)c1ccc(CNC(=O)OCc2cccnc2)cc1 [entinostat]
How it was run: as §1

vorinostat = compound: O=C(CCCCCCC(=O)Nc1ccccc1)NO [vorinostat]
How it was run: as §1

citarinostat = compound: O=C(CCCCCCNC(=O)c1cnc(N(c2ccccc2)c2ccccc2Cl)nc1)NO [citarinostat]
How it was run: as §1

silmitasertib = compound: O=C(O)c1ccc2c(c1)nc(Nc1cccc(Cl)c1)c1ccncc12 [silmitasertib]
How it was run: as §1

[5] = compound: O=C1NC(=O)C(c2cnc3ccccn23)=C1c1cn2c3c(cc(F)cc13)CN(C(=O)N1CCCCC1)CC2
How it was run: as §1

[6] = compound: c1cc(OCCN2CCCCC2)cc(-c2n[nH]c3ccc(-c4nnc[nH]4)cc23)c1
How it was run: as §1

entospletinib = compound: c1cn2cc(-c3ccc4cn[nH]c4c3)nc(Nc3ccc(N4CCOCC4)cc3)c2n1 [entospletinib]
How it was run: as §1

Chain of UniProt Q8N4C8 (Q8N4C8 whole entry, looked up): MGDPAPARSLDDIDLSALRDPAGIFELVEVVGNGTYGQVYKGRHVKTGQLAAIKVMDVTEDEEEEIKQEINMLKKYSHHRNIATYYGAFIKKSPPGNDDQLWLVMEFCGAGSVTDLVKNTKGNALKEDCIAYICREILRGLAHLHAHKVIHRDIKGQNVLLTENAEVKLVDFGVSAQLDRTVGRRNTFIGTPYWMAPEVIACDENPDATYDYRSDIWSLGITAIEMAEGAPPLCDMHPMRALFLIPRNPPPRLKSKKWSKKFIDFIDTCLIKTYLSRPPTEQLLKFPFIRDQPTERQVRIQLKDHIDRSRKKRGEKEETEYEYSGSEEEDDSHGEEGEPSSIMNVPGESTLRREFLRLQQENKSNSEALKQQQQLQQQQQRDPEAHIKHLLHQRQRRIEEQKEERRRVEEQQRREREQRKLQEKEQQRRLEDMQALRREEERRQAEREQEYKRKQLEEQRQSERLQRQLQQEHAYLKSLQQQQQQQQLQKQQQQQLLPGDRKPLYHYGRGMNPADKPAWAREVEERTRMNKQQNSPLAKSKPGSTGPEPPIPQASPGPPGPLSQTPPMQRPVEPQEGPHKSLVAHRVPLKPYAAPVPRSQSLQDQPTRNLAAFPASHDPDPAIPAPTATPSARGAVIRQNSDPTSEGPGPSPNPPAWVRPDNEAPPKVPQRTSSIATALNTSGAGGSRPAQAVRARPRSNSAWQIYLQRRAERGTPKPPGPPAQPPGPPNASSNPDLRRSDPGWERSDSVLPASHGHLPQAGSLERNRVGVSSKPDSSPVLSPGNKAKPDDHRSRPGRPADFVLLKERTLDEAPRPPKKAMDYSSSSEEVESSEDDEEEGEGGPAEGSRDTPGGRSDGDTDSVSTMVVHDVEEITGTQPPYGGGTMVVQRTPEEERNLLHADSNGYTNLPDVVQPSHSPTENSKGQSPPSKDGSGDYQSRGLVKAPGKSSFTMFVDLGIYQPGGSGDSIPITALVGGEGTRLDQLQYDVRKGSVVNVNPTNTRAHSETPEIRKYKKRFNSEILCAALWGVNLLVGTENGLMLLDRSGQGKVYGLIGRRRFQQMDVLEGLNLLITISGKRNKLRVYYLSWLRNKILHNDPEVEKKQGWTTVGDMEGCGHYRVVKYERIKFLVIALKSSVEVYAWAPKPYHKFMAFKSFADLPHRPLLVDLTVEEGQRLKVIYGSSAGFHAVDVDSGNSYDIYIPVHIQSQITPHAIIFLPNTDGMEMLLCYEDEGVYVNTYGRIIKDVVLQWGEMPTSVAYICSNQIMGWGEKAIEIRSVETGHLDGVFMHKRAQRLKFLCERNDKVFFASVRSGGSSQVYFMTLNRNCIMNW
Chain of UniProt O00567 (O00567 whole entry, looked up): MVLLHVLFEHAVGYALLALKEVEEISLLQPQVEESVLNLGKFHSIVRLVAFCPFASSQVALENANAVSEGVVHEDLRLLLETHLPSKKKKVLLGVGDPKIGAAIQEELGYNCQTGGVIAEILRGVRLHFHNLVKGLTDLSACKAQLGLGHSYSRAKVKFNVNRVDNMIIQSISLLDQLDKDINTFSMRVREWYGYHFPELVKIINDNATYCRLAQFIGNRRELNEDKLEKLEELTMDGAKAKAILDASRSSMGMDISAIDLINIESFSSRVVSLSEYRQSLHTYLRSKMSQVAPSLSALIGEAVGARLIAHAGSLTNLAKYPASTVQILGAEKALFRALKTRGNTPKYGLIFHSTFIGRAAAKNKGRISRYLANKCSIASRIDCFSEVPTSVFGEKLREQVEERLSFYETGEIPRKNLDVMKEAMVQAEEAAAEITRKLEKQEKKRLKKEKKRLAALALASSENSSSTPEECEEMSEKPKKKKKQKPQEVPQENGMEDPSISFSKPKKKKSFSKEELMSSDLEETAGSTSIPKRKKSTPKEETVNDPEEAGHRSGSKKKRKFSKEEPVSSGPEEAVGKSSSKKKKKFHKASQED
Chain of UniProt Q15102 (Q15102 whole entry, looked up): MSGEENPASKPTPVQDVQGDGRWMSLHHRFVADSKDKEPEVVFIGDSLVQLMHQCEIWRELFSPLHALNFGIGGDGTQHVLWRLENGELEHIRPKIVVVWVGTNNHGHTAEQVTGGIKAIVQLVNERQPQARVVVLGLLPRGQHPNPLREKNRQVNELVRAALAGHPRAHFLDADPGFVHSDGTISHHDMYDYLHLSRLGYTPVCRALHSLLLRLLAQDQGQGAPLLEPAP
Chain of UniProt Q5TFE4 (Q5TFE4 whole entry, looked up): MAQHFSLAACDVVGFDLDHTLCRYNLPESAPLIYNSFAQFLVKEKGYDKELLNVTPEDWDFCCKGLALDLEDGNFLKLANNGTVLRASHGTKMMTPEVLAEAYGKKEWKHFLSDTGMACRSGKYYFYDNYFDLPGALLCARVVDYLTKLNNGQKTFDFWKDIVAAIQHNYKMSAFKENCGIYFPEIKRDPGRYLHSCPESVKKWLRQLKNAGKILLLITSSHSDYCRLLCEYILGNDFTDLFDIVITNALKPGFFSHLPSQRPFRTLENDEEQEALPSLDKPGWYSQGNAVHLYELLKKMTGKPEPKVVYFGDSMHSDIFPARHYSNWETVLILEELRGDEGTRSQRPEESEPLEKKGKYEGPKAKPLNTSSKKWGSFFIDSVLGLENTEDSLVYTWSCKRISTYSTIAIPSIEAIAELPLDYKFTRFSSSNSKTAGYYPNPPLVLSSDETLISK
Chain of UniProt Q9ULX3 (Q9ULX3 whole entry, looked up): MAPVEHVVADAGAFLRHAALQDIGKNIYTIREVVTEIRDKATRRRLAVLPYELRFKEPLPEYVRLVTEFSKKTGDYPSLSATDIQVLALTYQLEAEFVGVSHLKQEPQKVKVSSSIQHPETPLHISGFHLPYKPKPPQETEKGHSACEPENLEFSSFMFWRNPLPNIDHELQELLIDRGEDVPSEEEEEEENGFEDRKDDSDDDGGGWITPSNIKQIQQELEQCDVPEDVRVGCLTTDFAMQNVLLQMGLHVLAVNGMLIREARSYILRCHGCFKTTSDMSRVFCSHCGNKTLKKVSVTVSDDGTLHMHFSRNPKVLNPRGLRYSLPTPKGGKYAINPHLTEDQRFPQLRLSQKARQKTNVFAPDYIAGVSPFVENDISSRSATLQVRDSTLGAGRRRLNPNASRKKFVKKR
Chain of UniProt Q96T76 (Q96T76 whole entry, looked up): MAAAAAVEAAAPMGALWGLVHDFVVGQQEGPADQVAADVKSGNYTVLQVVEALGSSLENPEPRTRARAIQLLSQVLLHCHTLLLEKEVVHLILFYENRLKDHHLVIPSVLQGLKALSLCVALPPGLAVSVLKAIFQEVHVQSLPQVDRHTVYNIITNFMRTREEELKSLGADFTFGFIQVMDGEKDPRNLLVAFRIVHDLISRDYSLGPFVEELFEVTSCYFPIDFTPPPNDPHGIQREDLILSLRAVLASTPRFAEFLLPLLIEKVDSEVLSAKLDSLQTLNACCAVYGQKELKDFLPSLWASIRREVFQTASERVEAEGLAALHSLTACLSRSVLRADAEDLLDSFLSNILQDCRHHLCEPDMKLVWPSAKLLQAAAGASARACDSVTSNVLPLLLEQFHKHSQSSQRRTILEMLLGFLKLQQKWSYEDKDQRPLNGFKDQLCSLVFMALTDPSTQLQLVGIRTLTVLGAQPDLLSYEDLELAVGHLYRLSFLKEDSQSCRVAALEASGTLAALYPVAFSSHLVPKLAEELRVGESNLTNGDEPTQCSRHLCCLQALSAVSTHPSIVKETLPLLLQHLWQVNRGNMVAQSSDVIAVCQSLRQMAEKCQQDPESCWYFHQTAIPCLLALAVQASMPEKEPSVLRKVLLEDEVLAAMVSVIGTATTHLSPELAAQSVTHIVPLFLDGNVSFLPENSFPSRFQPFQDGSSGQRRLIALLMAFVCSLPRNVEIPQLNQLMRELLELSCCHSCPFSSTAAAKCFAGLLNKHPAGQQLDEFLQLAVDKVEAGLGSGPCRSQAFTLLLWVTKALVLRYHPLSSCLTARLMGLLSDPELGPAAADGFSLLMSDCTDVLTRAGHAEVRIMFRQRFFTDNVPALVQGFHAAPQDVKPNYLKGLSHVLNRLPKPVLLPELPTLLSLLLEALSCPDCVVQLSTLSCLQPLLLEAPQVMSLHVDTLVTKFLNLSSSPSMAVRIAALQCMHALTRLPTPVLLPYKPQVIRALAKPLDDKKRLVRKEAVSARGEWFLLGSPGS
Chain of UniProt P15559 (P15559 whole entry, looked up): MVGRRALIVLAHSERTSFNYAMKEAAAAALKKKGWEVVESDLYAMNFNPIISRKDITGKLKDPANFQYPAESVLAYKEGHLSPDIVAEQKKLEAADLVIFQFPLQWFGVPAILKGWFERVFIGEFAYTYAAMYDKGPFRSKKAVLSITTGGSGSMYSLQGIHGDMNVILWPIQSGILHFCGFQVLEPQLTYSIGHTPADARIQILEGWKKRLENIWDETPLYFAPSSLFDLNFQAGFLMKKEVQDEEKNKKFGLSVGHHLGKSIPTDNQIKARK
Chain of UniProt O00217 (O00217 whole entry, looked up): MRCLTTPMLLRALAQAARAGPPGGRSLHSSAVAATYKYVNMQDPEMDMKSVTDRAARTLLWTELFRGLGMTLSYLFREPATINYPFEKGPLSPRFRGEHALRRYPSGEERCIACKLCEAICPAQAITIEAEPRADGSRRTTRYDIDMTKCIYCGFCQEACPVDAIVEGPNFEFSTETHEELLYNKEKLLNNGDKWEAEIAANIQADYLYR
Chain of UniProt Q96I59 (Q96I59 whole entry, looked up): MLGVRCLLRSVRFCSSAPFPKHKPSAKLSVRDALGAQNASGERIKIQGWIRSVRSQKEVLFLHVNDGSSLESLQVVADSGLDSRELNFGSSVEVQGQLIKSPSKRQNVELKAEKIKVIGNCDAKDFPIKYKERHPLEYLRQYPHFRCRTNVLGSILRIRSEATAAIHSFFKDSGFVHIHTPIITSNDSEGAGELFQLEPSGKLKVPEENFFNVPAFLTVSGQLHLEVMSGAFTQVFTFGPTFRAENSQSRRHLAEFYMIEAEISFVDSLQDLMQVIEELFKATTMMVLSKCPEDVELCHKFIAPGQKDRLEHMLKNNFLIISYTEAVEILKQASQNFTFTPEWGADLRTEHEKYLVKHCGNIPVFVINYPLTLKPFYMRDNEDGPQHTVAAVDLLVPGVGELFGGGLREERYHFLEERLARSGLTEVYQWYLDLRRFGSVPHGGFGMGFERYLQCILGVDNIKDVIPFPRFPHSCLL

Row | Target | log2 fold change [1] | log2 fold change [2] | log2 fold change [3] | log2 fold change [4] | log2 fold change (entinostat) | log2 fold change (vorinostat) | log2 fold change (citarinostat) | log2 fold change (silmitasertib) | log2 fold change [5] | log2 fold change [6] | log2 fold change (entospletinib)
1 | MITD1 (UniProt Q8WV92) | 0.016 | -0.018 | -0.387 | -0.059 | -0.08 | 0.057 | -0.135 | 0.14 | -0.176 | 0.228 | -0.133
2 | NT5DC1 (UniProt Q5TFE4) | -0.057 | -0.052 | -0.003 | -0.012 | -0.037 | -0.013 | 0.003 | 0.025 | -0.038 | 0.236 (active) | 0.039
3 | NCAPD2 (UniProt Q15021) | -0.109 | -0.075 | -0.149 | -0.045 | 0.084 | 0.058 | 0.078 | 0.135 | 0.014 | -0.002 | 0.031
4 | NOP56 (UniProt O00567) | 0.162 | 0.14 | 0.197 | 0.103 | -0.084 | 0.014 | -0.058 | 0.096 | 0.09 | -0.156 | -0.012
5 | NDUFA12 (UniProt Q9UI09) | -0.018 | -0.038 | -0.227 | -0.061 | 0.04 | 0.077 | 0.07 | -0.052 | 0.004 | -0.033 | -0.025
6 | MSH6 (UniProt P52701) | -0.033 | -0.091 | -0.213 | -0.191 | 0.229 | 0.273 | 0.347 | 0.14 | -0.169 | 0.097 | -0.053
7 | NUP85 (UniProt Q9BW27) | 0.01 | -0.014 | -0.092 | -0.035 | -0.011 | 0.021 | 0.031 | 0.047 | -0.041 | -0.041 | 0.005
8 | MMS19 isoform 8 (UniProt Q96T76) | 0.01 | -0.026 | -0.157 | -0.072 | 0.066 | 0.017 | 0.097 | 0.085 | -0.003 | -0.007 | 0.033
9 | PACS1 (UniProt Q6VY07) | 0 | 0.041 | -0.081 | -0.01 | 0.004 | 0.022 | -0.012 | -0.074 | 0.062 | -0.113 | 0.046
10 | MRPS24 (UniProt Q96EL2) | -0.015 | -0.016 | -0.021 | -0.086 | 0.001 | 0.04 | -0.053 | -0.096 | -0.074 | -0.105 | 0.086
11 | OXA1L (UniProt Q15070) | 0.019 | -0.021 | -0.04 | -0.025 | -0.021 | 0.005 | 0.017 | 0.02 | -0.038 | 0.113 | -0.014
12 | NDUFS8 (UniProt O00217) | -0.049 | -0.042 | -0.163 | -0.018 | 0.065 | 0.019 | 0.024 | -0.019 | -0.052 | -0.041 | -0.012
13 | MINK1 (UniProt Q8N4C8) | 0.006 | -0.032 | -0.097 | 0.005 | 0.045 | 0.057 | 0.077 | -0.041 | 0.015 | -0.119 | -0.026
14 | NMT1 (UniProt P30419) | -0.006 | -0.043 | -0.052 | -0.129 | 0.008 | 0.031 | -0.012 | -0.015 | 0.022 | -0.52 (active) | 0.04
15 | NGLY1 (UniProt Q96IV0) | -0.073 | 0.059 | -0.151 | -0.109 | 0.025 | 0.008 | 0.079 | 0.079 | 0.059 | -0.059 | 0.081
16 | NASP (UniProt P49321) | -0.009 | -0.081 | -0.06 | -0.054 | 0.035 | 0.028 | 0.035 | 0.063 | -0.034 | -0.02 | -0.007
17 | MRPS18B (UniProt Q9Y676) | 0.133 | 0 | 0.021 | 0.105 | -0.047 | 0.08 | -0.03 | -0.061 | -0.03 | -0.026 | 0.028
18 | MRPL47 (UniProt Q9HD33) | 0.024 | 0.058 | 0.039 | 0.057 | 0.028 | -0.195 | -0.087 | -0.021 | -0.011 | 0.336 | -0.116
19 | PAFAH1B3 (UniProt Q15102) | -0.036 | -0.012 | -0.066 | -0.019 | 0.057 | 0.043 | -0.045 | -0.045 | -0.108 | -0.028 | 0
20 | MTHFD1 (UniProt P11586) | -0.028 | -0.011 | 0.094 | -0.028 | 0.024 | 0.05 | 0.051 | -0.039 | -0.042 | -0.021 | 0.055
21 | NOB1 (UniProt Q9ULX3) | -0.032 | 0.002 | -0.041 | -0.021 | 0.047 | 0.093 | -0.003 | -0.096 | 0.062 | 0.038 | -0.013
22 | NARS2 (UniProt Q96I59) | -0.05 | 0.057 | -0.142 | -0.02 | 0.012 | 0 | 0.043 | -0.04 | -0.064 | -0.026 | -0.01
23 | NQO1 (UniProt P15559) | -0.032 | 0.039 | -0.018 | -0.034 | -0.013 | -0.024 | 0.009 | -0.058 | -0.149 | 0.068 | -0.101
24 | NCOR1 (UniProt O75376) | 0.096 | -0.057 | -0.005 | -0.072 | 0.007 | -0.059 | -0.028 | 0.001 | -0.044 | -0.024 | 0.067
25 | NBN (UniProt O60934) | -0.021 | -0.037 | -0.078 | -0.067 | 0.127 | 0.091 | 0.009 | -0.055 | -0.104 | 0 | 0.009
26 | NNT (UniProt Q13423) | -0.007 | -0.037 | -0.062 | -0.029 | 0.006 | 0.025 | 0.018 | -0.027 | -0.041 | 0.024 | -0.042
27 | OSTC (UniProt Q9NRP0) | -0.062 | 0.028 | -0.107 | -0.134 | 0.039 | -0.001 | 0.074 | -0.011 | 0.05 | -0.067 | 0.034
28 | OPA1 isoform 2 (UniProt O60313) | -0.046 | -0.054 | -0.165 | -0.072 | 0.024 | 0.033 | 0.05 | -0.027 | -0.033 | -0.048 | -0.008
